HEK293 cAMP cs = parental HEK293 cAMP activation (counter-screen); parental HEK293 CNG cAMP sensor, membrane potential fluorescence; Potency, µM (top dose mostly 57.1 µM), for inactives: top-dose activation, actives largely listed as activators; 73,000 tested, 2.5% active; AID 938; note: % of control where 0% means no effect; nearly all actives have a fitted effect of over 55% in size
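Counterscreen for endogenous-receptor signalling: CNG-channel HEK 293 cells report cAMP rise by membrane depolarization. After 60 min dye equilibration with 100 uM RO 20-1724, compounds incubated 30 min before bottom-read fluorescence at 590 nm.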
ERK AVP block = inhibitors of vasopressin-stimulated ERK signaling pathway; HEK293-V1b, vasopressin-stimulated pERK AlphaScreen; Potency, µM (titrated, usually from 57.5 µM), for inactives: top-dose activity, negative = inhibition, hits mostly inhibitors; 72,000 tested, 0.99% active; AID 995; note: % is set by controls: 0 for no effect and ±100 for the full control effect; nearly all actives have a fitted effect of over 55% in size
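Phosphorylated ERK1/2 detected via AlphaScreen bead proximity in lysates of V1b-expressing HEK293 cells given 25 nM vasopressin for 5 min after 30 min compound exposure (37 °C). AC50 from Hill equation; basal DMSO 0%, vasopressin 100%.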
TSHR ag = activates the human thyroid stimulating hormone receptor | P16473 | 73,000 tested, 0.48% active | Potency, µM (highest dose often 57.1 µM), for the others: top-dose activation, actives largely listed as activators | HEK293-CNG-TSHR cells (CNG channel as cAMP sensor), membrane potential dye, cAMP | AID 926; active = well fitted activation curve with a large enough effect in the main read-out, with a control signal flat, not every such curve was filed as active; inconclusive = small, poorly fitted or top-dose-only effect, or a change in a side signal; inactive = no such curve, though single readings can be large or run the other way; % of control where 0% means no effect;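 note: the control signal comes from parental cells without the receptor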
Target sequence (P16473 whole entry, looked up): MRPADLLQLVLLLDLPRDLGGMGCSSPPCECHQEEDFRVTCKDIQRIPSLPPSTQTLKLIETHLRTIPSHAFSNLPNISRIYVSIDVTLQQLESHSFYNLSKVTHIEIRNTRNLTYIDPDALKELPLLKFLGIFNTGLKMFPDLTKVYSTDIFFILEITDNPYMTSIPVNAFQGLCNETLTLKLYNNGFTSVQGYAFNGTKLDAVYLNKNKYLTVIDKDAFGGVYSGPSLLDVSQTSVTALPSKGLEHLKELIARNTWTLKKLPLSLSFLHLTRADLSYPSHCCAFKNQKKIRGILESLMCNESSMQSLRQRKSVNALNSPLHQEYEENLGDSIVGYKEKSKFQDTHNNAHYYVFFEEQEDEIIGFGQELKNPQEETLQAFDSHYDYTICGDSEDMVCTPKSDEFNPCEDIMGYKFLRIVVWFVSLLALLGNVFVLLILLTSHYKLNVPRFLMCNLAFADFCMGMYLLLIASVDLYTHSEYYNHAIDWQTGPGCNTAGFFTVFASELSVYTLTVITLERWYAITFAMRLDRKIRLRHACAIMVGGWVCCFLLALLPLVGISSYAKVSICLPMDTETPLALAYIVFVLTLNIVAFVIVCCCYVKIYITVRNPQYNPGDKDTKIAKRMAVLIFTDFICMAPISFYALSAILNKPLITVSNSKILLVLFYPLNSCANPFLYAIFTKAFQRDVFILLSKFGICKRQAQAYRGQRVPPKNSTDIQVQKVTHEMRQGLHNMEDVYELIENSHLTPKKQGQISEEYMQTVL
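HEK 293 cells stably expressing TSHR and a cAMP-gated CNG channel; parental CNG-only cells as counterscreen. Cells preloaded 60 min with membrane potential dye plus 100 uM RO 20-1724, then compound 30 min; fluorescence read at 590 nm.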
CRE-bla Fsk = alters forskolin-stimulated CRE reporter signaling in CHO cells | CHO CRE-bla reporter (cAMP response element driving beta-lactamase), forskolin EC10, beta-lactamase ratio | Potency, µM (highest dose often 38.2 µM), inactives show at the highest dose activity change, negative = inhibition, most hits filed as activators | 71,000 tested, 2.5% active | AID 662; active = well fitted activation curve with a large enough effect in the signal ratio, with a control signal flat, not every such curve was filed as active; inconclusive = small, poorly fitted or top-dose-only effect, or effect the other way, or a change in a side signal; the % refers to the signal ratio; note: % of control where 0% means no effect
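Modulation of forskolin-driven signalling is measured in CHO cells carrying a CRE-controlled beta-lactamase reporter. Cells are stimulated with EC10 NKH 477 in the presence of titrated compound for 3 h at 37 °C, then loaded with CCF4 for 2 h at room temperature.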
* = called active by the depositor; ? = inconclusive; nt = not tested or not shown; ! = repeats disagree; [ ] = remark or other dose. This is a sample that favours compounds with a hit; in the whole collection about 6% have one here. Unless noted, calls come from the whole dose curve; as a rule, active = well fitted curve in the direction sought with a large enough effect; inconclusive = small, poorly fitted or top-dose-only effect, or another doubt; inactive = no such curve, though single readings can be large; an effect the other way counts as inactive or inconclusive. Potency is the fitted concentration of half-maximal effect.

SMILES | HEK293 cAMP cs | ERK AVP block | TSHR ag | CRE-bla Fsk
O=C(Nc1ccccc1)c1cccc(N2CCCC2=O)c1 | 16µM* | 4% | ? | -10%
COC(=O)[C@@]1(Cc2ccccc2)[C@H]2c3cc(C(=O)N4CCCC4)n(Cc4ccc(OC)c(OC)c4)c3C[C@H]2CN1C(=O)c1ccccc1 | 3.2µM* | -13% | ? | ?
COc1ccccc1NC(=O)CN1CCN(c2ccc(Cl)cc2)CC1 | 20µM* | -11% | ? | ?
c1ccc(C(Cc2nc(-c3ccncc3)no2)c2ccccc2)cc1 | 16µM* | 21% | ? | -2%
O=C(NC1CCCCC1)c1cc2nc3c(c(C(F)(F)F)n2n1)CCCC3 | ? | -4% | ? | 13µM*
COc1ccc(-c2cc(C(=O)Nc3c(C)nn(Cc4ccccc4Cl)c3C)no2)cc1OC | 4% | ? | 23% | ?
N#CCCn1c(=O)c(-c2ccc(F)cc2)nc2cnc(N3CCOCC3)nc21 | 8% | -5% | 1% | 0.4µM*
COc1cccc(Cn2c(N)c(C#N)c3nc4ccccc4nc32)c1OC | -12% | ? | 7% | 5µM*
COCCn1c(=O)c(-c2ccc(F)cc2)nc2cncnc21 | 19% | 10% | 6% | ?
O=C(c1oc2ccccc2c1CSCc1ccccc1)N1CCN(c2ncccn2)CC1 | 10µM* | 5µM* | ? | ?
Cc1cc(NC(=O)c2ccccc2-c2ccccc2C(=O)O)no1 | 4% | 14% | 0% | -2%
CSc1nc(N)nc(SC2C=CCCC2)c1C#N (centres undefined) | ? | -11% | ? | 13µM*
CC[C@H](C)[C@@H]1O[C@]2(CC[C@@H]1C)C[C@H]1C[C@H](CC=C(C)[C@@H](O[C@H]3C[C@H](OC)[C@H](O[C@H]4C[C@H](OC)[C@H](O)[C@H](C)O4)[C@H](C)O3)[C@@H](C)C=CC=C3CO[C@@H]4[C@@H](O)C(C)=C[C@H](C(=O)O1)[C@@]34O)O2 | -10% | -22% | nt | ?
O=C(c1ncn[nH]1)N1CCN(c2nc(-c3ccccc3)cs2)CC1 | -4% | ? | 2% | 7%
Cc1cc(C(C)(C)C)cc(CNC2CCCCC2)c1O | 15%[11.4 µM] | -4%[11.5 µM] | 3%[11.4 µM] | -3%[7.6 µM]
COc1ccccc1N1CCN(c2nc(C)nc3c2oc2ccccc23)CC1 | 25µM* | ? | ? | 1.6µM*
N#Cc1ccc(CN2CC3(CCN(C(=O)c4ccco4)CC3)C2)cc1 | 8% | ? | -1% | 7%
COc1ccc(C(=O)N2c3cc4c(cc3C(C)=CC2(C)C)OCO4)cc1 | 19% | ? | 16µM* | ?
COc1ccccc1-n1cnnc1SCC(=O)c1cc(C)n(Cc2cccs2)c1C | 32µM* | 8% | ? | -3%
Cc1cccc(OCCSc2cc(C)nc(N)n2)c1 | 32µM* | 1% | ? | 24%
CCOC(=O)c1sc(NC(=O)CSc2nncs2)c(C(=O)OCC)c1C | 25µM* | -2% | ? | 3.2µM*
Cc1cc(C)n(-c2nc3ccccc3c3nc(C)nn23)n1 | 10% | nt | 14% | 10µM*
C[N+](C)(C)[C@H](Cc1c[nH]c(=S)[nH]1)C(=O)O | 5%[11.4 µM] | 9%[11.5 µM] | 11%[11.4 µM] | 10%[7.6 µM]
Cc1cc(C)c2nc(-c3ccccn3)cc(C(=O)Nc3cc(C)on3)c2c1 | 16µM* | 2% | ? | -6%
Cc1nc(N2CCC(C)CC2)c2oc3ccccc3c2n1 | 25µM* | -12% | ? | ?
SMILES | HEK293 cAMP cs | ERK AVP block | TSHR ag | CRE-bla Fsk
CCc1cccc2nc3c(c([Si](CC)(CC)CC)c12)Cn1c-3cccc1=O | 25µM* | -11% | ? | 10µM*
Cc1cccc2cc(C#N)c(N3CCN(C)CC3)nc12 | 16µM* | 4% | ? | 8%
Cc1ccc(CNC(=O)[C@H]2C[C@@H]2[C@H](NP(=O)(c2ccccc2)c2ccccc2)c2ccccc2)c(F)c1F | 18% | 1% | 10% | 0%
O=C(CSc1nc2ccccc2o1)Nc1nc2ccccc2s1 | ? | -16% | ? | -1%
CCCC(c1nnnn1C1CCCC1)N1CCN(C(=O)c2ccco2)CC1 (centres undefined) | 16µM* | -5% | ? | 3%
O=C(c1cccc(F)c1)N1CCC2(CC1)CN(c1ncccn1)C2 | 11% | -2% | nt | -3%
CN(C)CCN(Cc1ccccc1)S(=O)(=O)c1cccc2cccnc12 | 11% | nt | 14% | -7%
CCCCN1C(=O)/C(=C2\SC(N3CCCCC3)=NC2=O)c2ccccc21 | -13% | 25µM* | -10% | 10µM*
O=S(=O)(NC1CCCCC1)c1cccc(-c2nnc(-c3ccccc3)o2)c1 | 20µM* | ? | ? | 3%
O=c1c(-c2cc(F)cc(F)c2)nc2cnc(N3CCOCC3)nc2n1Cc1cccs1 | 1%[0.457 µM] | -10% | 9% | 0.63µM*
CCC(C)C(=O)Nc1c2c(nc3c1CCC3)CCCC2 (centres undefined) | ? | -24% | ? | 22%
CCCOCCOC(=O)c1[nH]c2c(c1C)C(=O)CC(c1cc(OC)ccc1OC)C2 (centres undefined) | ? | -27% | ? | 2.5µM*
CC(C)Sc1nc2c(cnn2-c2ccccc2)c(=O)[nH]1 | 13% | nt | 6% | -5%
CC(C)C(c1nnnn1C1CCCC1)N1CCc2ccccc21 (centres undefined) | ? | 5% | ? | 1%
CN(C)c1ncc2nc(-c3ccc(F)cc3)c(=O)n(C3CC3)c2n1 | 11% | 28% | 1% | 2µM*
CCNC(=O)[C@H](C)/C=C/C(NC(=O)OCc1ccccc1)c1ccc(C(=O)OC)cc1 (some centres undefined) | ? | 6% | ? | -16%
CC(C)OCCCNC(=O)c1c(N)n(/N=C/c2ccccn2)c2nc3ccccc3nc12 | 10µM* | -19% | ? | 2.5µM*
Clc1nc(NCCc2ccccc2)c2ncn(-c3ccccc3)c2n1 | ? | nt | ? | 16%[7.6 µM]
CN(Cc1ccccc1)c1nc2c(c(=O)[nH]c(=O)n2C)n1CCOc1ccccc1 | 0% | 13µM* | 20% | 5µM*
COC(=O)[C@@H]1C[C@H]1[C@@H](NC(=O)c1ccccc1)c1ccccc1 | 25µM* | -17% | ? | 2%
O=C(Nc1ccccc1)N1CC=C(c2ccc(F)cc2)CC1 | 2% | -10% | 11% | -10%
CCOC(=O)N1CCC(NC(=O)CCN2C(=O)COc3ccccc32)CC1 | -4% | -4% | -5% | -2%
CSc1ccccc1NC(=O)c1onc(C)c1Cl | 16% | 28% | 22% | 5%
CNc1cc(C)nc(-n2nc(C)cc2C)n1 | 14% | -14% | 2% | -5%
COC(=O)N1CCc2cc(OC)c(OC)cc2C1Cc1ccc(OC)cc1 (centres undefined) | -3%[11.4 µM] | 18%[11.5 µM] | -1%[11.4 µM] | nt
CCOC(=O)N/N=C1/C[C@@H](O)[C@@H](O)[C@@H]2[C@@H]3C(=O)N(C[C@@H]4CCCO4)C(=O)[C@H]3CC[C@H]12 | 1%[11.4 µM] | 36%[11.5 µM] | -2%[11.4 µM] | nt
COC(=O)c1cccc(Oc2nc3c(c(=O)n(C)c(=O)n3C)n2C(C)C)c1 | 4% | nt | 1% | 2.5µM*
O=C(NCc1nc2ccccc2[nH]1)[C@H]1C[C@@H]1[C@H](NP(=O)(c1ccccc1)c1ccccc1)c1ccccc1 | 13µM* | 14% | ? | -18%
N#C/C(=C1\CCCN1)c1ccc2ccccc2n1 | 21% | 16µM* | 10% | -7%
Cc1cc(C)c(C#N)c(SCC(=O)CC(=O)OC(C)C)n1 | 25µM* | -19% | ? | 18%

Screening data as filed in PubChem.
